The record followed here is the supplement of paper PMC9399229.

Structures can show the parent of a compound that is named as a salt. ± gives the standard deviation of the averaged measurements. In all, about 1,900 compounds were measured (“relative cell viability (CellTiter-Glo), compound alone”: median about 1, lowest 2% from about 0.16 on). Many of the other results were omitted from the sample, so the lowest values are more common in it than they were.

The assay concerns Hep3B. As to the kind of experiment: relative cell viability (CellTiter-Glo), compound alone (fraction); higher = more viable cells (less growth inhibition). The note with it: cabozantinib 0 µM; 4 days. (ATP-based viability assays read luminescence as a measure of living cells.)
`CCn1cc(NC(=S)Nc2cc(Cl)ccc2OC)c(C(N)=O)n1` returned a relative cell viability of 1.44 ± 0.14.

As for `C1=N/C2=N/c3ccc(OCCN4CCCC4)c(c3)COC/C=C/COCc3cccc(c3)C(=C1)N2` [Pacritinib (SB1518)], the relative cell viability stood at 0.1545 ± 0.0015.

The compound `CN(C)c1cccc(-c2c3c(=O)n(-c4ccccc4Cl)[nH]c3cc(=O)n2C)c1` had a relative cell viability of 1.12 ± 0.1.

`O=C(NCCS(=O)(=O)c1ccc(C(F)(F)F)cn1)c1ccc(Cl)cc1`: the relative cell viability amounted to 1.2 ± 0.049.

Compound `C[C@@H](Oc1cc(-n2cnc3ccc(CN4CCN(C)CC4)cc32)sc1C(N)=O)c1ccccc1C(F)(F)F` gave a relative cell viability of 0.668 ± 0.04.

In turn, `O=C1CCC[C@@H]2[C@H]3CCC[N+]4([O-])CCC[C@@H](CN12)[C@@H]34` (some centres not stated) [Oxymatrine] displayed a relative cell viability of 1.09 ± 0.21.

As for `CC1CNc2c(cccc2S(=O)(=O)N[C@@H](CCCNC(=N)N)C(=O)N2CC[C@@H](C)C[C@@H]2C(=O)O)C1` (some centres not stated) [Argatroban], the relative cell viability turned out to be 1.02 ± 0.17.

With `CO[C@H]1C[C@@H]2CC[C@@H](C)[C@@](O)(O2)C(=O)C(=O)N2CCCC[C@H]2C(=O)O[C@H]([C@H](C)C[C@@H]2CC[C@@H](OC(=O)C(C)(CO)CO)[C@H](OC)C2)CC(=O)[C@H](C)/C=C(\C)[C@@H](O)[C@@H](OC)C(=O)[C@H](C)C[C@H](C)/C=C/C=C/C=C/1C`, the relative cell viability is 1.04 ± 0.013.

In the case of `CCOC(=O)[C@H](CCc1ccccc1)N[C@H]1CCCN2CCC[C@@H](C(=O)O)N2C1=O` [Cilazapril Monohydrate], the relative cell viability stood at 0.947 ± 0.13.

Turning to `CC(C)(C)C[C@@H]1N[C@@H](C(=O)N[C@H]2CC[C@H](O)CC2)[C@H](c2cccc(Cl)c2F)[C@]12C(=O)Nc1cc(Cl)ccc12`, the relative cell viability worked out at 1.09 ± 0.025.

Take `O=C1c2cccc(O)c2C(=O)c2c(O)cc(CO)cc21` [Aloe-emodin]: the relative cell viability came to 0.96 ± 0.11.

For `O=C1c2c(O)ccc(O)c2C(=O)c2c(NCCNCCO)ccc(NCCNCCO)c21` [Mitoxantrone], the relative cell viability stood at 0.0757 ± 0.0097.

In turn, `O=C1c2c(O)ccc(O)c2C(=O)c2c(NCCNCCO)ccc(NCCNCCO)c21` [Mitoxantrone HCl] yielded a relative cell viability of 0.0676 ± 0.0056.

The compound `Cc1ccc([N+](=O)[O-])cc1S(=O)(=O)N(C)/N=C/c1cnc2ccc(Br)cn12` had a relative cell viability of 0.139 ± 0.01.

With `Nc1nc(NC2CC2)cc(-c2cccc(Cl)c2Cl)n1`, the relative cell viability was 1.162 ± 0.0077.

Regarding `NS(=O)(=O)NCCNc1nonc1/C(=N/O)Nc1ccc(F)c(Br)c1`, the relative cell viability was 1.24 ± 0.064.

For `Fc1ccc2[nH]ccc2c1-c1nc(N2CCOCC2)c2sc(CN3CCN(CC4CC4)CC3)cc2n1`, the relative cell viability was 0.871 ± 0.011.

As for `Cn1cncc1[C@@](N)(c1ccc(Cl)cc1)c1ccc2c(c1)c(-c1cccc(Cl)c1)cc(=O)n2C` [Tipifarnib], the relative cell viability worked out at 0.995 ± 0.046.

As for `Cc1nc(-c2cn3c(n2)-c2ccc(-c4cnn(C(C)(C)C(N)=O)c4)cc2OCC3)n(C(C)C)n1`, the relative cell viability came out at 1.01 ± 0.032.

For `c1ccc(NCc2ccc(CNc3ccccn3)cc2)nc1`, the relative cell viability turned out to be 1.09 ± 0.085.

`COc1cc([C@@H]2c3cc4c(cc3[C@@H](O[C@@H]3O[C@@H]5CO[C@@H](C)O[C@H]5[C@H](O)[C@H]3O)[C@H]3COC(=O)[C@H]23)OCO4)cc(OC)c1O` [Etoposide] gave a relative cell viability of 1.22 ± 0.11.

The compound `COc1cc([C@@H]2c3cc4c(cc3[C@@H](O[C@@H]3O[C@@H]5CO[C@@H](c6cccs6)O[C@H]5[C@H](O)[C@H]3O)[C@H]3COC(=O)[C@H]23)OCO4)cc(OC)c1O` [Teniposide] registered a relative cell viability of 0.113 ± 0.0088.

`COc1cccc(C=NCCN=Cc2cccc(OC)c2[O-])c1[O-].[Cl-].[Mn+3]` displayed a relative cell viability of 1.04 ± 0.041.

In turn, `Nc1ccc(-c2ccc3ncc4ccc(=O)n(-c5cccc(C(F)(F)F)c5)c4c3c2)cn1` [Torin 2] registered a relative cell viability of 0.147 ± 0.014.

Regarding `COc1ccc(-c2ccc3ncc4c(c3c2)n(-c2ccc(N3CCNCC3)c(C(F)(F)F)c2)c(=O)n4C)cn1`, the relative cell viability stood at 0.202 ± 0.013.

In turn, `CN1C(=O)C(Cc2c[nH]c3ccccc23)NC1=S` (configuration not stated) [Necrostatin-1] displayed a relative cell viability of 1.154 ± 0.0058.

As to `CCn1c(N)c(C(=O)NC)c(=O)c2ccc(C#CC(C)(O)COC)nc21` (configuration not stated), the relative cell viability was found to be 0.951 ± 0.15.

`Cc1ccc(-n2sc(=O)n(Cc3ccc(F)cc3)c2=O)cc1` registered a relative cell viability of 1.03 ± 0.086.

Regarding `C=CC(=O)Nc1cc(Nc2nccc(-c3c[nH]c4ccccc34)n2)c(OC)cc1N(C)CCN(C)C`, the relative cell viability was determined as 0.913 ± 0.049.

For `O=C(NC[C@H](O)CN1CCc2ccccc2C1)c1cc(NC2COC2)ncn1`, the relative cell viability was 1.09 ± 0.029.

With `Cn1c(Nc2ccc(C(F)(F)F)cc2)nc2cc(Oc3ccnc(-c4ncc(C(F)(F)F)[nH]4)c3)ccc21`, the relative cell viability stood at 0.9528 ± 0.0094.

Consider `CN[C@@H](C)C(=O)N[C@H](C(=O)N1CCC[C@H]1C(=O)Nc1snnc1-c1ccccc1)C1CCCCC1`, for which the relative cell viability was 0.229 ± 0.13.

For `CC[C@@H]1/C=C(\C)C[C@H](C)C[C@H](OC)[C@H]2O[C@@](O)(C(=O)C(=O)N3CCCC[C@H]3C(=O)O[C@H](/C(C)=C/[C@@H]3CC[C@@H](O)[C@H](OC)C3)[C@H](C)[C@@H](O)CC1=O)[C@H](C)C[C@@H]2OC` [Ascomycin (FK520)], the relative cell viability was 1.16 ± 0.12.

`O=C(O)CCNC(=O)c1ccccc1` [Betamipron] gave a relative cell viability of 0.9 ± 0.089.

`CN(NC(=O)CC(=O)NN(C)C(=S)c1ccccc1)C(=S)c1ccccc1` [Elesclomol (STA-4783)] displayed a relative cell viability of 0.0115 ± 0.0045.

Consider `O=C(O)c1ccccc1` [Benzoic Acid], for which the relative cell viability worked out at 1.26 ± 0.07.

In turn, `COc1cc(N2CCC(N3CCN(C)CC3)CC2)ccc1Nc1ncnc(Nc2ccccc2S(=O)(=O)C(C)C)n1` yielded a relative cell viability of 0.887 ± 0.056.

In turn, `Cc1cc(Nc2ccc(NC(=O)c3ccc(Nc4ccnc5ccccc45)cc3)cc2)nc(N)n1` gave a relative cell viability of 0.227 ± 0.023.

Take `CN(C)CCCNC(=O)c1ccc(-c2cc(O)c3ncccc3c2)cc1`: the relative cell viability was determined as 0.898 ± 0.27.

Take `Cc1ccc(NC(=O)C2(c3ccc4c(c3)OC(F)(F)O4)CC2)nc1-c1cccc(C(=O)O)c1` [VX-809 (Lumacaftor)]: the relative cell viability is 0.144 ± 0.025.

In turn, `CC(C)(CO)c1cc2cc(NC(=O)C3(c4ccc5c(c4)OC(F)(F)O5)CC3)c(F)cc2n1C[C@@H](O)CO` showed a relative cell viability of 1.14 ± 0.18.

Consider `C[C@]1(c2nc3c(C(N)=O)cccc3[nH]2)CCCN1` [Veliparib (ABT-888)], for which the relative cell viability worked out at 1.02 ± 0.44.

Consider `CN1CCN(C2CCN(C(=O)Nc3cc(Oc4ccc(NC(=O)C5(C(=O)Nc6ccc(F)cc6)CC5)c(F)c4)ccn3)CC2)CC1` [Golvatinib (E7050)], for which the relative cell viability was 1.15 ± 0.079.

On to `COc1ccc(-c2cc(=O)c3c(O)cc(O)cc3o2)cc1O` [Diosmetin], for which the relative cell viability is 1.35 ± 0.14.

`O=c1cc(CN2CCOCC2)occ1OCCCCCSc1ccnc2cc(C(F)(F)F)ccc12` registered a relative cell viability of 1.29 ± 0.14.

For `CC/C(=C(\c1ccc(O)cc1)c1ccc(OCCNC)cc1)c1ccccc1` [Endoxifen HCl], the relative cell viability came out at 1.16 ± 0.081.

`CC/C(=C(\c1ccccc1)c1ccc(OCCN(C)C)cc1)c1ccccc1` [Tamoxifen Citrate] showed a relative cell viability of 1.26 ± 0.064.

`CN(C)Cc1c(C(=O)NCCOc2ccc(C(=O)NO)cc2)oc2ccccc12` came in with a relative cell viability of 0.153 ± 0.054.

Consider `O=C(Nc1c[nH]nc1-c1nc2ccc(CN3CCOCC3)cc2[nH]1)NC1CC1`, for which the relative cell viability is 0.3 ± 0.036.

As for `O=[N+]([O-])c1ccc2c(c1)S(=O)(=O)C=C2` [Stattic], the relative cell viability is 1.03 ± 0.043.

For `N#Cc1cc(CN2CCC(Nc3ncnc4sc(Cl)cc34)CC2)ccc1F`, the relative cell viability was found to be 1.42 ± 0.079.

`C[C@]12CC[C@@H]3c4ccc(OC(=O)c5ccccc5)cc4CC[C@H]3[C@@H]1CC[C@@H]2O` [Estradiol Benzoate]: the relative cell viability was found to be 1.19 ± 0.14.

For `CCN(CC)CCNC(=O)c1ccc(N)cc1` [Procainamide HCl], the relative cell viability amounted to 0.954 ± 0.032.

Compound `COc1ccc(Cn2ccc3ccc(C(=O)NO)cc32)cc1` showed a relative cell viability of 0.909 ± 0.14.

Regarding `CCN(CC)Cc1ccc2cc(COC(=O)Nc3ccc(C(=O)NO)cc3)ccc2c1` [Givinostat (ITF2357)], the relative cell viability amounted to 0.156 ± 0.0025.

`OCc1ccc(O[C@@H]2O[C@H](CO)[C@@H](O)[C@H](O)[C@H]2O)cc1` [Gastrodin]: the relative cell viability came to 1.354 ± 0.0026.

`CN(C)Cc1cccc(N/C(=C2\C(=O)Nc3cc(C(N)=O)ccc32)c2ccccc2)c1`: the relative cell viability worked out at 0.7302 ± 0.0057.

Turning to `CCS(=O)(=O)Nc1ccc2c(c1)/C(=C(/Nc1ccc(CN3CCCCC3)cc1)c1ccccc1)C(=O)N2` [Hesperadin], the relative cell viability turned out to be 0.112 ± 0.0022.

On to `COC(=O)c1ccc2c(c1)NC(=O)/C2=C(\Nc1ccc(N(C)C(=O)CN2CCN(C)CC2)cc1)c1ccccc1` [Nintedanib (BIBF 1120)], for which the relative cell viability was found to be 0.761 ± 0.038.

`CCCCN(Cc1ccc(C(=O)NO)cc1)C(=O)Nc1ccccc1` [Nexturastat A]: the relative cell viability worked out at 1.06 ± 0.17.

`CC(=O)Nc1ccc(C(=O)Nc2ccccc2N)cc1` [CI994 (Tacedinaline)] showed a relative cell viability of 1.17 ± 0.1.

Compound `CC(C)[C@H](C(=O)Nc1ccc(C(=O)NO)cc1)c1ccccc1` gave a relative cell viability of 0.138 ± 0.015.

In turn, `CCn1cc(-c2ccnc3[nH]c(-c4cccc(CN(C)C)c4)cc23)c(-c2ccc(NC(=O)N(C)C)cc2)n1` came in with a relative cell viability of 0.94 ± 0.099.

As to `COc1ccccc1-c1cc(Nc2cccc(CS(N)(=O)=O)c2)ncn1`, the relative cell viability turned out to be 1.11 ± 0.029.

Regarding `CN(C)C(=O)Nc1cccc(-c2ccc(N(C)C)cc2)c1` [Atglistatin], the relative cell viability was 1.37 ± 0.12.

In turn, `O=C(Nc1cc(C(F)(F)F)ccc1N1CCCCC1)c1ccncc1` displayed a relative cell viability of 1.07 ± 0.016.

In turn, `CC(C)n1nc(-c2ccc3oc(N)nc3c2)c2c(N)ncnc21` came in with a relative cell viability of 0.387 ± 0.022.

In the case of `CC1(C)CCC[C@]2(C)[C@H]3CC(=O)O[C@]3(C)CC[C@@H]12` [Sclareolide], the relative cell viability was 0.9838 ± 0.007.

`CS(=O)(=O)N1CCN(Cc2cc3nc(-c4cccc5[nH]ncc45)nc(N4CCOCC4)c3s2)CC1`: the relative cell viability amounted to 1.17 ± 0.013.

Compound `COc1ccc(-c2nc(N3CCOCC3)c3sc(CN(C)c4ncc(C(=O)NO)cn4)cc3n2)cn1` returned a relative cell viability of 0.132 ± 0.013.

With `Cc1c(CN2CCN(C(=O)[C@H](C)O)CC2)sc2c(N3CCOCC3)nc(-c3cnc(N)nc3)nc12`, the relative cell viability came to 0.546 ± 0.022.

As for `Cc1c(Cc2ccc3ccccc3n2)c2cc(F)ccc2n1CC(=O)O`, the relative cell viability came out at 1.08 ± 0.055.

`CN1C(C(=O)Nc2ccccn2)=C(O)c2sccc2S1(=O)=O` [Tenoxicam] came in with a relative cell viability of 1 ± 0.051.

On to `O=C(COc1ccc(C(=O)c2ccccc2)cc1)NC1CCN(Cc2ccccc2)CC1` [AdipoRon], for which the relative cell viability stood at 0.881 ± 0.096.

In the case of `CN1CCN(c2ccc3nc(-c4c(N)c5c(F)cccc5[nH]c4=O)[nH]c3c2)CC1` [Dovitinib (TKI258) Lactate], the relative cell viability was 0.67 ± 0.011.

`CN1CCN(c2ccc3nc(-c4c(N)c5c(F)cccc5[nH]c4=O)[nH]c3c2)CC1` [Dovitinib (TKI-258) Dilactic Acid] showed a relative cell viability of 0.6208 ± 0.0046.

As to `CN1CCN(c2ccc3nc(-c4c(N)c5c(F)cccc5[nH]c4=O)[nH]c3c2)CC1` [Dovitinib (TKI-258, CHIR-258)], the relative cell viability is 0.85 ± 0.018.
